High-throughput results deposited in PubChem by The Scripps Research Institute Molecular Screening Center.
A selection: hits, their analogues and other compounds. The true share with any hit is near 2%.
CHO-K1 Ca PAM: counter-screen for M1 PAMs: effect in parental CHO-K1 cells. ATP EC20, Fluo-8 calcium fluorescence; 0% at ATP EC20, 100% at ATP max. activation, % at 3 µM. actives 0.02% (n = 360,000). AID 602247;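 active = activation above the run cutoff, the mean activation of all test compounds plus 3 SD, cut at about 40% in these data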;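 also: peak over basal fluorescence ratio in a 140 s read after ATP addition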
CHRM4 PAM: potentiates acetylcholine response at human M4 receptor; CHO-K1 hM4/Gqi5, Fluo-8 calcium fluorescence, ACh EC20; 0% = ACh EC20, 100% = maximal ACh; activation, % at 3 µM; P08173; AID 624126; actives 0.4% (n = 360,000);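 active = activation above its plate's cutoff, the mean activation of sample wells plus 3 SD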
Target sequence (P08173 whole entry, looked up): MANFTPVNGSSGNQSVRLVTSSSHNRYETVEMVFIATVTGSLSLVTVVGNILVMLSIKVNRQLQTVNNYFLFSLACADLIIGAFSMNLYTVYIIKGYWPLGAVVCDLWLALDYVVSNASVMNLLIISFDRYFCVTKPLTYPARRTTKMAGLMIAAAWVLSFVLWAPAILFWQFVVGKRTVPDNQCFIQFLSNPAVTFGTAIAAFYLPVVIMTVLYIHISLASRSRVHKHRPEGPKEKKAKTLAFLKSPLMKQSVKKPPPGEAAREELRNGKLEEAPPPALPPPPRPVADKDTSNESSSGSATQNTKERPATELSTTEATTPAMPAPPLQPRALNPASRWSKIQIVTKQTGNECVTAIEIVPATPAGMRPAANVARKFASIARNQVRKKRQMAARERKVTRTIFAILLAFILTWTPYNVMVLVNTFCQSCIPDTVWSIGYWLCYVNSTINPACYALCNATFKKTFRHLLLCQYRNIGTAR
CHO-K1 Ca antag: M1 antagonist counterscreen hit in parental CHO-K1 cells. ATP-induced calcium, Fluo-8 fluorescence. inhibition, % at 3 µM. actives 0.6% (n = 360,000). AID 602250;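 active = inhibition above a per-plate cutoff, the plate's mean sample inhibition plus 3 SD, cut at about 24% in these data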;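 also: 0% = DMSO plus EC80 ATP and 100% = DMSO alone without ATP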
M4 antag: CHRM4 antagonism in calcium assay; actives 0.73% (n = 360,000); CHO-hM4 cells, ACh EC80, Fluo-8 calcium fluorescence; P08173; AID 624125; inhibition, % at 3 µM;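 active = inhibition above its plate's cutoff, the mean inhibition of sample wells plus 3 SD, cut at about 27% in these data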;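 also: 0% = acetylcholine EC80 with DMSO and 100% = DMSO without agonist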
CHO-K1 Ca ag: counter-screen for M1 agonists: effect in parental CHO-K1 cells. activation, % at 3 µM. Fluo-8 calcium fluorescence; scaled to maximal ATP response, vehicle zero. actives 0.48% (n = 360,000); in the data active = activation above about 15%;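 also: untransfected CHO-K1 host cells lacking M1 receptor as counterscreen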
CHRM4 agonist: agonists of human muscarinic M4 receptor (CHRM4); P08173; CHO-K1 hM4/Gqi5, Fluo-8 calcium fluorescence; vehicle 0%, full acetylcholine response 100%; activation, % at 3 µM; actives 0.14% (n = 360,000); AID 624127;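 active = activation above the run mean over all test wells plus 3 SD, cut at about 32% in these data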;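 also: peak over basal fluorescence ratio per well then scaled between controls; 0% = DMSO wells and 100% = acetylcholine at EC100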
* hit, by the source's call.

Screening CCN(CCO)Cc1csc2ccccc12 returned CHO-K1 Ca PAM 10, CHRM4 PAM 11, CHO-K1 Ca antag -4, M4 antag 5, CHO-K1 Ca ag 0 and CHRM4 agonist 0.
Screening CCN(CC)c1ccc2cc(-c3nnc(-c4ccccc4)o3)c(=O)oc2c1 returned CHO-K1 Ca PAM 4, CHRM4 PAM -5, CHO-K1 Ca antag 23, M4 antag 4, CHO-K1 Ca ag 28* and CHRM4 agonist 11.
Screening COc1cc(SC)ccc1C(=O)OCC(=O)NCCNC(=O)COC(=O)c1ccc(SC)cc1OC returned CHO-K1 Ca PAM -2, CHRM4 PAM -8, CHO-K1 Ca antag 6, M4 antag 2, CHO-K1 Ca ag 2 and CHRM4 agonist 6.
`CCCN1CCc2c(sc(NC(=O)C3CCN(S(=O)(=O)c4cccs4)CC3)c2C(N)=O)C1` gave CHO-K1 Ca PAM -37, CHRM4 PAM 0, CHO-K1 Ca antag 29*, M4 antag -3, CHO-K1 Ca ag 0 and CHRM4 agonist 3.
Screening Cc1cc(C)cc(NC(=O)CSc2nc3[nH]ncc3c(=O)[nH]2)c1 returned CHO-K1 Ca PAM 24, CHRM4 PAM 31*, CHO-K1 Ca antag -10, M4 antag -9, CHO-K1 Ca ag 0 and CHRM4 agonist 1.
Screening O=C(NCC(c1ccco1)N1CCCCC1)c1ccc(S(=O)(=O)Nc2ccccc2)cc1 (stereo not drawn) returned CHO-K1 Ca PAM 4, CHRM4 PAM -4, CHO-K1 Ca antag -10, M4 antag 2, CHO-K1 Ca ag 5 and CHRM4 agonist 3.
Screening Cc1c(C(=O)N2CCC(C)(C(=O)NS(=O)(=O)C3CC3)C2)oc2ccccc12 (stereo not drawn) returned CHO-K1 Ca PAM 11, CHRM4 PAM 17*, CHO-K1 Ca antag -6, M4 antag -8, CHO-K1 Ca ag 1 and CHRM4 agonist 1.
For CN1C(CC(=O)Nc2ccc(Cl)cc2Cl)c2ccccc2CC1(C)C (stereo not drawn) the results were CHO-K1 Ca PAM 13, CHRM4 PAM -14, CHO-K1 Ca antag -9, M4 antag 29*, CHO-K1 Ca ag 0 and CHRM4 agonist -1.
Screening CCN(CC)c1ccc(/C=C(/C#N)c2nc3ccccc3[nH]2)c(OC(C)C)c1 returned CHO-K1 Ca PAM 0, CHRM4 PAM -19, CHO-K1 Ca antag 9, M4 antag 13, CHO-K1 Ca ag 13 and CHRM4 agonist 57*.
CC(C)N(C(=S)NCc1ccccc1)c1ccccc1 was read as CHO-K1 Ca PAM 14, CHRM4 PAM 6, CHO-K1 Ca antag -1, M4 antag 0, CHO-K1 Ca ag 0 and CHRM4 agonist -1.
`CC(C)OP(=O)(OC(C)C)C(Nc1ccc(C(=O)O)cc1)c1ccccc1` (stereo not drawn) gave CHO-K1 Ca PAM 19, CHRM4 PAM 32*, CHO-K1 Ca antag -11, M4 antag 38*, CHO-K1 Ca ag 0 and CHRM4 agonist 1.
`CC(C)(C)NC(=O)C[C@H]1C[C@H](C(=O)N2CCOCC2)[C@@]2(CCC3CCCC3)c3[nH]c4ccc(Cl)cc4c3CCN2C1=O` gave CHO-K1 Ca PAM 21, CHRM4 PAM 5, CHO-K1 Ca antag 4, M4 antag -9, CHO-K1 Ca ag 0 and CHRM4 agonist 0.
Screening Cc1cc(C(F)F)n2nc(C(=O)Nc3cc(C)on3)nc2n1 returned CHO-K1 Ca PAM 17, CHRM4 PAM 28*, CHO-K1 Ca antag -8, M4 antag 4, CHO-K1 Ca ag 1 and CHRM4 agonist 1.
Screening CCOc1ccc(/C=C2/SC(=S)N(C(C(=O)O)c3ccccc3)C2=O)cc1OCC (stereo not drawn) returned CHO-K1 Ca PAM 17, CHRM4 PAM 4, CHO-K1 Ca antag -1, M4 antag 0, CHO-K1 Ca ag 1 and CHRM4 agonist 0.
`CCCCOc1ccc(C(=O)N/C(=C\c2ccc(OC)cc2)C(=O)OCc2ccco2)cc1` gave CHO-K1 Ca PAM 23, CHRM4 PAM -8, CHO-K1 Ca antag -19, M4 antag -2, CHO-K1 Ca ag 16* and CHRM4 agonist 0.
Cn1c(=O)c2[nH]c(CCCCc3nc4ccccc4[nH]3)nc2n(C)c1=O was read as CHO-K1 Ca PAM -7, CHRM4 PAM 0, CHO-K1 Ca antag -7, M4 antag 0, CHO-K1 Ca ag 0 and CHRM4 agonist 7.
`CC(=O)Nc1ccc(S(=O)(=O)N(C)c2ccccc2)cc1` gave CHO-K1 Ca PAM 19, CHRM4 PAM 6, CHO-K1 Ca antag -11, M4 antag -11, CHO-K1 Ca ag 1 and CHRM4 agonist 2.
For Cc1ccc(NC(=O)CCNC(=O)c2ccccc2Cl)nc1 the results were CHO-K1 Ca PAM -15, CHRM4 PAM -3, CHO-K1 Ca antag 4, M4 antag 3, CHO-K1 Ca ag 0 and CHRM4 agonist 1.
Cc1c(CCOC(=O)c2ccc(Cl)cc2Cl)sc[n+]1CC(=O)c1ccccc1 was read as CHO-K1 Ca PAM -6, CHRM4 PAM -12, CHO-K1 Ca antag -7, M4 antag 44*, CHO-K1 Ca ag 2 and CHRM4 agonist 11.
Screening CC(C)C(O)(C#CCN1CCCCCC1)c1ccccc1 (stereo not drawn) returned CHO-K1 Ca PAM 19, CHRM4 PAM -23, CHO-K1 Ca antag -3, M4 antag 54*, CHO-K1 Ca ag 1 and CHRM4 agonist 2.
Screening O=C(NC(=S)NCC1CCCO1)c1ccc(Cl)cc1Cl (stereo not drawn) returned CHO-K1 Ca PAM 20, CHRM4 PAM 11, CHO-K1 Ca antag -4, M4 antag -6, CHO-K1 Ca ag 15* and CHRM4 agonist 1.
`COc1cc(/C=N\NC(=O)C2COc3ccccc3O2)cc(OC)c1O` (stereo not drawn) gave CHO-K1 Ca PAM 16, CHRM4 PAM -2, CHO-K1 Ca antag -4, M4 antag 5, CHO-K1 Ca ag 21* and CHRM4 agonist 11.
`CCc1ccccc1NC(=O)CSc1nc2c(c(-c3ccco3)c1C#N)CCCC2` gave CHO-K1 Ca PAM 19, CHRM4 PAM 7, CHO-K1 Ca antag -12, M4 antag 7, CHO-K1 Ca ag 0 and CHRM4 agonist 0.
`COc1cccc(OCCCCN2CCCCC2)c1` gave CHO-K1 Ca PAM 20, CHRM4 PAM -20, CHO-K1 Ca antag -14, M4 antag 16, CHO-K1 Ca ag 1 and CHRM4 agonist 1.
Screening COc1ccc(OCC(=O)NC(=S)Nc2ccc3c4c(cccc24)CC3)cc1 returned CHO-K1 Ca PAM 14, CHRM4 PAM 0, CHO-K1 Ca antag 13, M4 antag -7, CHO-K1 Ca ag 22* and CHRM4 agonist 1.
`Cc1ccnc(NC(=O)CN(C)S(=O)(=O)c2cccc3nsnc23)c1` gave CHO-K1 Ca PAM 3, CHRM4 PAM -5, CHO-K1 Ca antag 2, M4 antag 1, CHO-K1 Ca ag 1 and CHRM4 agonist 2.
For Cc1ccccc1C(=O)NNC(=S)NC(=O)c1ccc(Cl)cc1Cl the results were CHO-K1 Ca PAM -13, CHRM4 PAM -26, CHO-K1 Ca antag 12, M4 antag 23, CHO-K1 Ca ag 89* and CHRM4 agonist 84*.
